The source made the active and inactive calls.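 The calls were made as follows: active = z-score of at least 1.8 in each of two replicates, scored against plate mean and spread of sample wells; inactive = the rest.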
assay: galactose survival enhancers in mitochondrial complex I cybrids – cell-based, galactose medium, ATP luminescence, primary screen (AID 1645843); conditions: complex I mutant cybrid cells, 72 h, active compounds read high;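 also: positive z means more ATP and so rescue of galactose-driven cybrid death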

SMILES	z-score
c1coc(-c2nc3c(cnn3Cc3cccs3)[nH]2)c1	-0.74 (inactive)
Cc1nn(C)c(C)c1-c1ccnc(N(C)Cc2cnn(C(C)C)c2)n1	0.67 (inactive)
CC[C@H](C)[C@H](N)C(=O)N1CCC(Cn2cc(C3CCCCC3)nn2)CC1	-0.81 (inactive)
CC(=O)N[C@@H](CC(C)C)C(=O)N1CCC(n2cc(C(C)(C)N)nn2)CC1	-0.505 (inactive)
O=c1c2c3c(sc2ncn1CCF)CCCCC3	-0.535 (inactive)
COc1cc(F)c(C(=O)N(C)CC2CCCCN2C)c(F)c1 (centres undefined)	-0.575 (inactive)
O=C(C(=O)N1CCCCC1c1nc2ccc(F)cc2[nH]1)c1ccccc1 (centres undefined)	0.05 (inactive)
CCCCCC(=O)N1CCC(n2cc(C3CCCC3)nn2)CC1	0.965 (inactive)
CCCC(C)c1nc2c(cnn2C(C)C(C)C)[nH]1 (centres undefined)	-1.01 (inactive)
COc1ccccc1CNC(=O)Nc1nnc(C)s1	4.88 (active)
CCC1(CC)CC1C(=O)N1CCCCC1CCn1ccnc1C (centres undefined)	-0.475 (inactive)
COc1ccc(CN2CCN(c3nccc(-c4c(C)nn(C)c4C)n3)CC2=O)cc1	1.14 (inactive)
CCN(C)Cc1ccc(-c2nc(C(F)(F)F)c(C)c(=O)[nH]2)cc1	0.97 (inactive)
Cc1cccc2c(C(=O)N3CCC(C)(C)C3)cc(-c3cnc(C4CC4)nc3)nc12	2.3 (active)
CCc1n[nH]c2c1CN(C(=O)c1cncc(C)c1)CC2	1.23 (inactive)
CSCc1ccc(C(=O)Nc2cccc3cccnc23)o1	1.12 (inactive)
Cc1cc(C)c(CN[C@@H](C)C(C)C)c(C)c1CO	-0.51 (inactive)
O=C(C1CCCCCC1)N1CCC(n2cc(C3CC3)nn2)CC1	-0.53 (inactive)
Cc1nn(C)c(C)c1-c1ccnc(NCC(C)Oc2cccnc2)n1 (centres undefined)	1.26 (inactive)
Cc1cccc2c(C(=O)N(C)C(C)C)cc(-c3cnn(C(C)(C)C)c3)nc12	1.41 (inactive)

SMILES	z-score
Cc1cc(CN[C@@H](C)C(N)=O)c(C)s1	0.04 (inactive)
COc1ccccc1-c1noc(Cn2ncc3ccccc32)n1	1.12 (inactive)
CN(CC1COc2ccccc2O1)C(=O)Nc1nncs1 (centres undefined)	-0.295 (inactive)
CC1CCc2c(sc3ncn(Cc4noc(C(C)C)n4)c(=O)c23)C1 (centres undefined)	-0.525 (inactive)
CCn1ncc2[nH]c(-c3ccc(-c4ccccn4)cc3)nc21	-1.15 (inactive)
O=C(O)C1(Oc2cccc(-c3cccc4ncccc34)c2)CCCC1	-0.5 (inactive)
Cc1ccccc1-c1cccc(N2CCC(N3CCN(C)C(C)C3)CC2)c1 (centres undefined)	1.36 (inactive)
O=C(c1cc(-c2cncnc2)nc2cc(F)ccc12)N1CCCC1Cc1cccnc1 (centres undefined)	0.765 (inactive)
Cc1nn(C)c(C)c1-c1ccnc(N2CCC(c3ccccc3Cl)C2)n1 (centres undefined)	-1.27 (inactive)
Cc1cc(NC(=O)Cn2ccc(-c3cccc(F)c3)n2)n(-c2ccccn2)n1	-0.96 (inactive)
CCCCn1cc(-c2cc(C(=O)N3CCCC3)c3cccc(C)c3n2)cn1	2.59 (active)
CC(CCN1CCC(n2cc(CCO)nn2)CC1)CC(C)(C)C (centres undefined)	-0.485 (inactive)
C1=CCC(CN2CCC(N3CCCC3)CC2)CC1 (centres undefined)	-0.58 (inactive)
Cc1ccc(NC(=O)c2csc(Cc3ccccc3)n2)cn1	-1.08 (inactive)
CCCOC1CCCN(C2CCN(c3ccc(F)c(F)c3)CC2)C1 (centres undefined)	-0.725 (inactive)
CC(CCCC(C)(C)O)NC/C=C/c1ccc(F)cc1 (centres undefined)	-0.51 (inactive)
NC1CCN(C2CCN(c3cccc(-c4ccccc4)c3)CC2)CC1	-1.03 (inactive)
COc1ccc(F)c(-c2cnc(C)[nH]2)c1	-0.545 (inactive)
CC1Cc2cc(C(=O)N3CCC(n4cc(CCO)nn4)CC3)ccc2O1 (centres undefined)	0.36 (inactive)
